This note sets out measurements from ChEMBL document CHEMBL2218924, “A broad activity screen in support of a chemogenomic map for kinase signalling research and drug discovery” (Biochem J, 2013).

For assay [1], the target named is Protein kinase C alpha type (Homo sapiens) (UniProt P17252). Particulars: at 1 µM.
The target is the same in assay [2]. Particulars: at 10 µM.
The target in assay [3] is Protein kinase C beta type (Homo sapiens) (UniProt P05771). Conditions: at 1 µM.
The target is the same in assay [4]. Particulars: at 10 µM.
Assay [5] shares this target. Conditions: at 1 µM. The source holds these as a separate data set.
The target is the same in assay [6]. Particulars: at 10 µM. This is another data set of the same source.
For assay [7], the target named is Protein kinase C gamma type (Homo sapiens) (UniProt P05129). Conditions: at 1 µM.
The target is the same in assay [8]. Conditions: at 10 µM.
Assay [9] deals with Protein kinase C delta type (Homo sapiens) (UniProt Q05655). Particulars: at 1 µM.
Protein kinase C delta type (Homo sapiens), sequence (Q05655 whole entry, looked up): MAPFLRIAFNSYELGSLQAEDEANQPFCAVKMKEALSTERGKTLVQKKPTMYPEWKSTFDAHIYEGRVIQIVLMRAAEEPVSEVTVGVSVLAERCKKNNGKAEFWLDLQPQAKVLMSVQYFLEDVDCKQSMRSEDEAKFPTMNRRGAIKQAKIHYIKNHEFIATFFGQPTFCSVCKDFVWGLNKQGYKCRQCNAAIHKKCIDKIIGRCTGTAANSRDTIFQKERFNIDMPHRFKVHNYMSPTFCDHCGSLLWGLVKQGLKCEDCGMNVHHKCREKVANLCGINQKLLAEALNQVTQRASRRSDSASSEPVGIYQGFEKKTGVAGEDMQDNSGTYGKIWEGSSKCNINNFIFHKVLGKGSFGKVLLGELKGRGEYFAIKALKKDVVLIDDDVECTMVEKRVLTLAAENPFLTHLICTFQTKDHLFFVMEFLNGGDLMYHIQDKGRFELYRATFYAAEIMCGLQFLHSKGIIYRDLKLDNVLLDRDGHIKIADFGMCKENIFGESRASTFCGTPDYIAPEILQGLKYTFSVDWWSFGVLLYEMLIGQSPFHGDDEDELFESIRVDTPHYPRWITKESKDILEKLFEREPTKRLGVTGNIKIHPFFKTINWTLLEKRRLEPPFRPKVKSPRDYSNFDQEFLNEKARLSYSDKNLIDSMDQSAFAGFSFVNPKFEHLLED
For assay [10] the target is unchanged. Conditions: at 10 µM.

Protein kinase C beta type (Homo sapiens), sequence (P05771 2-671 limits assumed): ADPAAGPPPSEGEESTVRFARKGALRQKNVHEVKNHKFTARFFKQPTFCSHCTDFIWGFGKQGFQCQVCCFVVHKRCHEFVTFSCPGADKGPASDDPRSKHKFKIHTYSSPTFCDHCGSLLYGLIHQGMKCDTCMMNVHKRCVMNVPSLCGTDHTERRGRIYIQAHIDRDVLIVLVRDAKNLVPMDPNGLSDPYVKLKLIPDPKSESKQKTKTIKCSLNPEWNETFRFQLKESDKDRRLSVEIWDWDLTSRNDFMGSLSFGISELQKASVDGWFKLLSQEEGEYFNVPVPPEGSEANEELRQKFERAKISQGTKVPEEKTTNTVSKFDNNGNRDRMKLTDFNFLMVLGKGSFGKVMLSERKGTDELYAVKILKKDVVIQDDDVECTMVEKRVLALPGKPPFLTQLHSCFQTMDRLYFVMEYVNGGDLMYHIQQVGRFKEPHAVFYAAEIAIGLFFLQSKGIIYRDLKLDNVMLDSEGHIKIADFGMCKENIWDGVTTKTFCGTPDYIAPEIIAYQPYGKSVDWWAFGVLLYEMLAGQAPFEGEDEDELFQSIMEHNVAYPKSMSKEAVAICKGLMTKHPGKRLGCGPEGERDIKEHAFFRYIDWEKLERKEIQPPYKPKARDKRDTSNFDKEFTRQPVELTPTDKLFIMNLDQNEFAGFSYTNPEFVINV

For orientation: residual activity means the signal under treatment as a percentage of the control signal. Turning to `Nc1ncnc2c1c(-c1ccc(Oc3ccccc3)cc1)cn2C1CCCC1`, the residual activity is 102% in assay [1]; 98% in assay [2]; 103% in assay [3]; 103% in assay [4]; 99% in [5]; 91% in [6]. Also, the residual activity is 111% in assay [7], 104% in assay [8], 94% in assay [9] and 100% in assay [10].

For the compound `NC(=O)Nc1sc(-c2ccc(F)cc2)cc1C(N)=O`, the residual activity was found to be 91% in assay [1]; 54% in assay [2]; 103% in [3]; 77% in [4]; 105% in [5]; 89% in [6]. Further, the residual activity in [9] came out at 78%; in [10] it was 31%.

In the case of `CC(C)(C)c1nc2c3ccc(F)cc3c3c(=O)[nH]ccc3c2[nH]1`, the residual activity in [1] came out at 65%; in [2], 62%; in [7] it was 40%; in assay [8], 46%; in assay [9] it was 54%; in assay [10], 63%.

As to `Cn1c2ccccc2c2c3c(c4c5ccccc5n(CCC#N)c4c21)CNC3=O`, the residual activity in [1] amounted to 1%; in [2], 3%; in assay [3], 6%; in assay [4], 6%; in assay [7], 9%; in assay [8], 16%.

Turning to `O=C(CCCc1ccc(-c2ccccc2F)cc1)Nc1ccc(O)cc1`, the residual activity in assay [1] turned out to be 106%; in [2], 108%; in assay [3], 112%; in assay [4], 108%; in assay [5], 108%; in assay [6], 101%. Moreover, the residual activity in assay [7] was determined as 104%; in [8] it was 110%.

With `NC(=O)c1ccc(-c2nc(-c3ccc4c(c3)OCCO4)c(-c3ccccn3)[nH]2)cc1`, the residual activity in assay [1] was 90%; in assay [2], 96%; in assay [3], 124%; in assay [4], 121%; in assay [9] it was 93%; in assay [10], 100%.

Consider `O=C1Cc2c([nH]c3ccc(Br)cc23)-c2ccccc2N1`, for which the residual activity in assay [1] was determined as 90%; in assay [2], 70%; in assay [6], 88%; in assay [8], 93%; in [9], 99%; in assay [10], 93%.

With `O=C1NC(=O)C(c2cn(CCCn3ccnc3)c3ccccc23)=C1Nc1ccccc1`, the residual activity in assay [1] was 6%; in [2] it was 2%; in assay [3] it was 19%; in assay [4], 2%; in assay [5], 27%; in assay [6] it was 6%. Besides, the residual activity worked out at 8% in assay [7], 2% in assay [8], 8% in assay [9] and 2% in assay [10].

For `COc1ccc(CNC(=O)Nc2ncc([N+](=O)[O-])s2)cc1`, the residual activity was determined as 102% in assay [1] and 101% in assay [2].

On to `O=C1NC(=O)C(c2c[nH]c3ccccc23)=C1c1c[nH]c2ccccc12`, for which the residual activity in [1] was 26%; in assay [2] it was 4%; in [3], 66%; in assay [4] it was 23%; in assay [5] it was 75%; in assay [6], 27%. Moreover, the residual activity in assay [7] stood at 36%; in assay [8], 6%; in assay [9], 31%; in assay [10], 5%.

Turning to `O=C1NC(=O)c2c1c1c3ccccc3[nH]c1n1cncc21`, the residual activity in assay [1] was determined as 97%; in assay [2], 84%; in [7] it was 71%; in assay [8], 56%; in assay [9], 79%; in assay [10] it was 70%.

With `Cn1sc(=O)n(Cc2ccccc2)c1=O`, the residual activity in [1] amounted to 85%; in assay [2], 3%; in assay [3], 94%; in assay [4] it was 54%; in assay [5] it was 89%; in assay [6], 43%. Moreover, the residual activity in [7] is 59%; in assay [8] it was 3%; in [9], 87%; in [10] it was 45%.

As for `CC(C)[C@H](CO)Nc1nc(Nc2cc(N)cc(Cl)c2)c2ncn(C(C)C)c2n1`, the residual activity in assay [1] came out at 83%; in assay [2], 97%; in assay [7], 94%; in assay [8], 80%; in [9], 93%; in assay [10] it was 72%.

In the case of `COc1ccc(Cl)cc1NC(=O)Nc1cc(C)nc2ccccc12`, the residual activity in [1] and in assay [2] was 98% each time.

As for `NCCNc1ncc(C(N)=O)c(Nc2cccc(C(F)(F)F)c2)n1`, the residual activity in assay [1] is 45%; in assay [2] it was 8%; in assay [3], 106%; in assay [4], 60%; in [7], 58%; in assay [8] it was 11%. Also, the residual activity in assay [9] was 75%; in [10] it was 28%.

With `CCCC(=O)Oc1ccc2[nH]c(C(=O)c3cc4ccccc4[nH]3)cc2c1`, the residual activity turned out to be 106% in assay [1]; 108% in [2]; 93% in [4]; 100% in assay [5]; 101% in assay [9].

For `O=C(O)/C=C/c1cc(Br)c(Br)c(Br)c1Br`, the residual activity in [1] amounted to 105%; in assay [2], 102%; in assay [3] it was 124%; in assay [5], 97%; in assay [6], 101%; in [7] it was 96%. In addition, the results for the residual activity in [9] and in [10] were 100% and 96%, respectively.

Turning to `Cc1cc(C)c(/C=C2\C(=O)Nc3ccccc32)[nH]1`, the residual activity in [1] came out at 100%; in [2], 104%.

Regarding `COc1cc2ncnc(Nc3cccc(Cl)c3)c2cc1OC`, the residual activity in [1] was found to be 103%; in assay [2], 108%; in [3], 110%; in assay [4], 106%; in assay [5] it was 107%; in assay [6] it was 108%. Moreover, the residual activity in assay [9] is 104%; in [10], 109%.

For `COc1cc2c(cc1OC)-c1n[nH]c(Nc3cccc(F)c3)c1C2`, the residual activity in assay [1] is 104%; in assay [2] it was 99%; in assay [3], 104%; in assay [4], 108%; in [5], 110%; in assay [6] it was 105%. The residual activity in assay [7] was found to be 104%; in assay [8] it was 105%; in assay [9], 102%; in assay [10], 106%.

As to `Nc1nc(Nc2ccc(S(N)(=O)=O)cc2)nn1C(=O)c1c(F)cccc1F`, the residual activity in [1] was 63%; in [2], 18%; in assay [6] it was 54%; in [7] it was 61%; in assay [8] it was 19%; in assay [9], 70%. In assay [10], the residual activity was determined as 23%.
